# Source: PubChem
# Most compounds without a hit are left out; they make up all but 4.3% or so of the library.
# UBC13 inh: UBC13 polyubiquitin chain formation inhibitors, primary screen, biochemical, TR-FRET, uHTS. 330,000 compounds, 0.47% hits. AID 485273, 2010. inhibition, % at 20 µM; in the data active = inhibition above about 45%, passing the limit was not always enough
# Target sequence (P61088 whole entry, looked up): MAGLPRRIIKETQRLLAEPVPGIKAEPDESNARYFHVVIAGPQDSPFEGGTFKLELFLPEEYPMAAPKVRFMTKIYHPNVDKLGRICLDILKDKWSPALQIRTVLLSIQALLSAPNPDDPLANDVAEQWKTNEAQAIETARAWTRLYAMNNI
# dFosB act: activators of delta FosB homodimer, primary screen, biochemical, fluorescence polarization, TAMRA-CDK5 oligo, single point. AID 493131, 2011. 340,000 compounds, 0.99% hits. activation, % at 25 µM. purified delta FosB; percent of positive-control signal above neutral wells;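 active = mean activation above about 17%, with every replicate also reaching it, limit read from the data, passing the limit was not always enough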
# Target sequence (P13346 whole entry, looked up): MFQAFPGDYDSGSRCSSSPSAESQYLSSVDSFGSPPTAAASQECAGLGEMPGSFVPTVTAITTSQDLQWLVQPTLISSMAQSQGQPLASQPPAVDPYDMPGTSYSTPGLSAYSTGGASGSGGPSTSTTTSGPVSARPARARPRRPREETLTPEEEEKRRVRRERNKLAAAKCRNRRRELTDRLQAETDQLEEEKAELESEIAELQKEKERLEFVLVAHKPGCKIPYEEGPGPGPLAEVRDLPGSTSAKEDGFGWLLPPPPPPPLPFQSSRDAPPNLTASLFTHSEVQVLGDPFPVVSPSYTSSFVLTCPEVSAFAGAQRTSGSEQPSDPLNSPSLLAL
# NR3A LBD binder: binders of NR3A ligand-binding domain, primary screen, biophysical, differential scanning fluorimetry, uHTS. NR3A LBD differential scanning fluorimetry, Tm shift; 0% = protein alone, 100% = glycine-bound protein. Tm shift relative to glycine control, % at 25 µM. 340,000 compounds, 2.5% hits;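 active = melting temperature shift of at least 10% of the positive control shift, at one fixed dose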
# CR mimetic SO: reduction of superoxide in aged yeast, primary screen, HTS. S. cerevisiae aged cells, superoxide DHE fluorescence; hits give low values. superoxide response (% of plate mean), % at 10 µM. 330,000 compounds, 0.18% hits. AID 2690, 2010;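 active = superoxide response under a set limit, about three screen SD below normal, cut at about 65% in these data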;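 also: yeast aged for seven days with compound at 30 °C before DHE staining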
# NALP1 inh: NALP1 inflammasome inhibitors in reconstituted yeast, colorimetric, S. cerevisiae, triplicate retest; S. cerevisiae NALP1/ASC/caspase-1 growth, X-gal OD620, 72 h; inhibition, % at 10 µM; 280,000 compounds, 0.61% hits; AID 2071, 2009; in the data active = inhibition mostly above about 24%, no sharp cut-off; inactive = mostly below about 32%
# Hits are given with their value; i = inactive; ? = inconclusive; nt = no result given.
SMILES,UBC13 inh,dFosB act,NR3A LBD binder,CR mimetic SO,NALP1 inh
OCCNc1ncnc2c1sc1nc(N3CCOCC3)c3c(c12)CCC3,i,i,i,i,i
CCOC(=O)c1cnc2ccc(OCC)cc2c1NCc1ccccc1,i,i,15,i,i
C/C(=N\OC(=O)c1ccc(F)cc1)c1sc(-c2ccccc2)nc1C,i,i,11,i,i
COC(=O)c1cccc(NC(=O)/C=C/c2ccc3c(c2)OCO3)c1,i,i,16,i,i
O=[N+]([O-])c1ccc(S(=O)(=O)Nc2ccc(-c3ccc(N4CCOCC4)nn3)cc2)cc1,i,i,i,i,nt
CC(=O)N1CC2(NC(=O)c3ccccc3N2)c2ccccc21 (stereo unspecified),i,i,i,i,i
Cc1c(C(=S)Nc2ccccc2)cnn1-c1ccccc1,i,i,15,i,i
c1ccc2c(-c3csc(-c4ccncc4)n3)c[nH]c2c1,i,i,27,i,i
COc1ccc2nc(NC(=O)c3ccccc3O)sc2c1,i,i,i,i,i
Cc1c(NS(=O)(=O)c2ccc(Cl)c(C(=O)OCC(=O)NCc3ccco3)c2)c(=O)n(-c2ccccc2)n1C,i,i,i,i,i
COc1cccc(/C=N/Nc2nc(-c3cccnc3)nc3ccccc23)c1,i,i,i,i,i
CC(=O)Nc1ccc(S(=O)(=O)NCCS(=O)(=O)N2CCN(c3ccccc3)CC2)cc1,i,i,i,i,i
CCC1CCCCN1C(=O)CSc1nnc(-c2ccc(OC)cc2)o1 (stereo unspecified),i,i,i,i,44
Cc1ccccc1OCCC(=O)OCC(=O)N1CCN(S(=O)(=O)c2ccc(Cl)cc2)CC1,i,i,11,i,nt
CCOc1ccc(S(=O)(=O)NN=C2CCN(C(C)=O)CC2)cc1,i,i,i,i,i
CC12C(=O)N(c3ccc(OC(=O)c4ccco4)cc3)C(=O)C1C1c3ccccc3C2c2ccccc21 (stereo unspecified),i,i,i,i,i
COC(=O)c1ccc(Nc2cc(C)nc3ccc(C)cc23)cc1,i,i,i,i,i
CC(C)(CNC(=O)C1c2ccccc2-c2ccccc21)N1CCOCC1,i,i,i,i,i
COCCN(CC(=O)Nc1cccc(C)c1C)C(=O)Cc1sc(C)nc1-c1ccc(F)cc1,i,i,i,i,nt
COc1ccc(-c2nn(-c3ccccc3)cc2C(=O)NC(=S)Nc2cc(Cl)ccc2Cl)cc1,i,i,i,i,nt
COc1ccc(C2=NN(C(=O)CSc3nccn3C)C(c3ccco3)C2)cc1 (stereo unspecified),i,i,i,i,nt
COc1ccc(CCN=C(C)c2cc(C)c(C)cc2O)cc1OC,i,i,15,i,i
Cc1cnc(NC(=O)c2cccs2)s1,i,i,i,i,34
O=C1C=C(N2CCN(C(=O)c3ccccc3)CC2)C2(CCCCC2)O1,i,i,11.3,i,i
O=c1oc([C@@H](O)c2ccccc2)cc2ccccc12,i,i,10.1,i,nt
SMILES,UBC13 inh,dFosB act,NR3A LBD binder,CR mimetic SO,NALP1 inh
CS(=O)(=O)N1N=C(c2cccs2)CC1c1ccccc1O (stereo unspecified),i,i,i,i,i
NC(=S)N/N=C/c1c(O)c(Br)cc2oc3c(c12)CCCC3,i,?,10,i,i
Clc1ccc(-c2c[nH]c3ccccc23)nn1,i,i,18.1,i,i
CCN1CCN(CC(=O)N2N=C(c3ccc(OC)cc3)CC2c2ccc(OC)cc2)C(=O)C1=O (stereo unspecified),i,i,i,i,20
CCCN=C1N(C)C[C@@H]2[C@@H]3C(=O)N(Cc4ccccc4)C(=O)[C@@H]3[C@](Cc3ccccc3)(C(=O)OC)N12,nt,i,i,i,nt
CCCNC(=O)COC(=O)c1cc(SC)ccc1Cl,i,i,i,i,i
O=S(=O)(Cc1ccccc1)N1CCN(Cc2ccc(F)cc2Cl)CC1,i,i,i,i,i
O=C(Nc1cccnc1)c1ccc(COCC(F)(F)F)cc1,i,i,10.5,i,i
O=C(NCC(c1ccco1)N1CCCC1)c1cc2ccccc2s1 (stereo unspecified),i,i,i,i,nt
O=C(Nc1ccc(Cl)cc1)Nc1nc(-c2ccccc2O)cs1,i,i,26,i,nt
O=C(CSCc1ccc(Cl)cc1)Nc1cccc(C(=O)Nc2ccccc2C(=O)O)c1,i,i,10,i,i
CC(C)OCc1c(C(=O)OC/C(O)=C(\C#N)c2nc3ccccc3[nH]2)oc2ccccc12,i,i,i,i,i
O=C(COc1ccc(F)cc1)NNC(=O)Cn1ccc(C(F)(F)F)n1,i,i,i,i,nt
COc1ccc(OCC(=O)NNC(=O)CCc2ccccc2)cc1,i,i,i,i,i
CC(NS(=O)(=O)c1ccc(OCC(=O)Nc2cccc([N+](=O)[O-])c2)cc1)c1ccccc1 (stereo unspecified),nt,i,19,i,i
CC(C)(C)Nc1nc(SCC(=O)Nc2ccccc2Cl)nc(N2CCOCC2)n1,i,i,17,i,i
O=C(N/N=C/c1c[nH]c2ccccc12)c1cc(-c2ccc3ccccc3c2)n[nH]1,i,i,41,i,i
O=C1CSC(=S)N1,i,i,i,i,i
COc1ccc2nc(Nc3nc4cc5c(cc4s3)OCO5)sc2c1,i,i,14,i,i
COc1cccc(C(C[N+](=O)[O-])c2c(C)[nH]n(-c3ccccc3)c2=O)c1 (stereo unspecified),i,i,i,i,84.7
CSc1nc2ccccc2cc1/C=C(\C#N)c1cccc(Cl)c1,i,i,i,i,i
Cc1ccc(NC(=O)[C@@H]2CCC(=O)N2C2OC(=O)c3ccccc32)cc1Cl (stereo partly specified),i,i,i,i,i
Cc1ccc(O)c(-c2cc(C(=O)Nc3ccc(S(=O)(=O)N4CC(C)OC(C)C4)cc3)[nH]n2)c1 (stereo unspecified),i,i,35,i,i
Cc1ccc(NC(=O)COc2coc(CN3CCc4ccccc43)cc2=O)cc1Cl,i,i,i,i,nt
Clc1ccc2c(SCC3CO3)c3ccccc3nc2c1 (stereo unspecified),nt,i,12.6,nt,nt
SMILES,UBC13 inh,dFosB act,NR3A LBD binder,CR mimetic SO,NALP1 inh
O=C(c1ccc2c(=O)n3c(nc2c1)CCC3)N1CCCSC1=Nc1ccccc1,i,i,i,i,nt
CC(C)CCN1CCN(CC#Cc2ccccc2)CC1CCO (stereo unspecified),i,i,i,i,i
Cc1nc(NC(=O)c2ccc(-c3cc4ccccc4oc3=O)cc2)ccc1Br,i,i,i,i,i
Cc1nc(N2CCN(c3ccccc3)CC2)[nH]c(=O)c1C,i,i,i,i,i
COc1cc(C(=O)N(Cc2ccccc2)c2cccc(C)c2)ccc1OC(F)F,i,i,14,i,i
COC(=O)C(Cc1ccccc1)NS(=O)(=O)c1ccc(F)cc1Br (stereo unspecified),i,i,i,i,i
